This is an account of results in PubChem BioAssay (Tox21).

A short description of test [1]: A CellTox Green Cytotoxicity Assay to monitor cytotoxicity in HEK293 cells - 40 hour (AID 1224871). Further: nearly all actives have a fitted effect of over 45% in size. Further: potency means the concentration at half of the fitted maximal effect. An outline of the steps:
(§1)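 Real-time, in one plate: 600 HEK293 cells/well with dead-cell DNA dye, pinned compound after 5 h, 37 C incubation over 40 h; viable cells give no appreciable fluorescence.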

Test [2] is described as follows: qHTS RealTime-Glo MT Cell Viability Assay in HEK293 cells - 16 hour (AID 1224872). Further: nearly all actives have a fitted effect of over 50% in size. Further: potency means the concentration at half of the fitted maximal effect. On activity change, negative = cytotoxicity: top concentration of the series differs between compounds. The procedure, abridged:
(§2)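 HEK293 cells seeded with NanoLuc/prosubstrate reagent, rested 5 h at 37 C, then dosed and kept at 37 C up to 40 h. Nonlytic real-time luminescence from viable cells read at 0, 8, 16, 24, 32 and 40 h.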
Background: qHTS replaces the single test concentration by a dilution series.

Test [3] in a line: qHTS RealTime-Glo MT Cell Viability Assay in HepG2 cells - 8 hour (AID 1224873). Further: nearly all actives have a fitted effect of over 55% in size. Further: potency means the concentration at half of the fitted maximal effect. An outline of the steps:
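Real-time viability: cells seeded at 600 per well together with NanoLuc and cell-permeant prosubstrate, compounds added after 5 h incubation. Luminescence tracked at 0, 8, 16, 24, 32 and 40 h of exposure.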

Test [4] is described as follows: qHTS RealTime-Glo MT Cell Viability Assay in HEK293 cells - 40 hour (AID 1224874). Further: nearly all actives have a fitted effect of over 50% in size. Further: potency means the concentration at half of the fitted maximal effect. The following applies: RealTime-Glo luminescence; max response: stronger effect = lower value. The procedure, abridged:
(§3)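 Kinetic, non-lysing viability readout. Seed HEK293 (600/well) with reagent, incubate 5 h at 37 C/5% CO2, pin 23 nL compound in DMSO, incubate at 37 C, read luminescence at 0, 8, 16, 24, 32, 40 h.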

Test [5] in a line: A CellTox Green Cytotoxicity Assay to monitor cytotoxicity in HEK293 cells - 24 hour (AID 1224875). Further: nearly all actives have a fitted effect of over 45% in size. Further: potency means the concentration at half of the fitted maximal effect. On activity change: series mostly up to about 77 µM. The procedure, abridged:
as §1

Test [6] in a line: A CellTox Green Cytotoxicity Assay to monitor cytotoxicity in HepG2 cells - 16 hour (AID 1224876). Further: nearly all actives have a fitted effect of over 45% in size. An outline of the steps:
(§4)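 Cytotoxicity was tracked as dead-cell DNA fluorescence in HepG2 cells treated with test compounds at 37 C; each time-point value comes from one kinetic series spanning 0, 8, 16, 24, 32 and 40 h.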

A short description of test [7]: qHTS RealTime-Glo MT Cell Viability Assay in HepG2 cells - 32 hour (AID 1224877). Further: nearly all actives have a fitted effect of over 55% in size. Further: potency means the concentration at half of the fitted maximal effect. The procedure, abridged:
(§5)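 HepG2 cells (600/well) were dispensed with RealTime-Glo reagents, incubated 5 h at 37 °C, then treated with compounds in DMSO for up to 40 h. Nonlytic NanoLuc luminescence reflecting viable cells was read at each stated time point.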

Test [8] is described as follows: A CellTox Green Cytotoxicity Assay to monitor cytotoxicity in HepG2 cells - 24 hour (AID 1224878). Further: nearly all actives have a fitted effect of over 45% in size. Further: potency means the concentration at half of the fitted maximal effect. The procedure, abridged:
as §4

The nature of test [9]: A CellTox Green Cytotoxicity Assay to monitor cytotoxicity in HepG2 cells - 40 hour (AID 1224879). Further: nearly all actives have a fitted effect of over 40% in size. Further: potency means the concentration at half of the fitted maximal effect. The procedure, abridged:
as §4

Test [10] in a line: qHTS RealTime-Glo MT Cell Viability Assay in HEK293 cells - 0 hour (AID 1224880). Further: nearly all actives have a fitted effect of over 45% in size. Further: potency means the concentration at half of the fitted maximal effect. On activity change, negative = cytotoxicity: top concentration of the series differs between compounds. An outline of the steps:
as §3

Test [11] can be described thus: A CellTox Green Cytotoxicity Assay to monitor cytotoxicity in HEK293 cells - 32 hour (AID 1224881). Further: nearly all actives have a fitted effect of over 40% in size. Further: potency means the concentration at half of the fitted maximal effect. The procedure, abridged:
as §1

Test [12] can be described thus: A CellTox Green Cytotoxicity Assay to monitor cytotoxicity in HepG2 cells - 0 hour (AID 1224882). Further: nearly all actives have a fitted effect of over 35% in size. The procedure, abridged:
as §4

Test [13] can be described thus: A CellTox Green Cytotoxicity Assay to monitor cytotoxicity in HepG2 cells - 32 hour (AID 1224883). Further: nearly all actives have a fitted effect of over 50% in size. Further: potency means the concentration at half of the fitted maximal effect. The procedure, abridged:
as §4

A short description of test [14]: A CellTox Green Cytotoxicity Assay to monitor cytotoxicity in HEK293 cells - 8 hour (AID 1224884). Further: nearly all actives have a fitted effect of over 35% in size. Further: potency means the concentration at half of the fitted maximal effect. The procedure, abridged:
as §1

Test [15] in a line: qHTS RealTime-Glo MT Cell Viability Assay in HepG2 cells - 16 hour (AID 1224885). Further: nearly all actives have a fitted effect of over 50% in size. Further: potency means the concentration at half of the fitted maximal effect. An outline of the steps: as §5
Test [16] in a line: qHTS RealTime-Glo MT Cell Viability Assay in HEK293 cells - 24 hour (AID 1224886). Further: nearly all actives have a fitted effect of over 50% in size. Further: potency means the concentration at half of the fitted maximal effect. On activity change, negative = cytotoxicity: top concentration of the series differs between compounds. The procedure, abridged:
as §2

Test [17] in a line: qHTS RealTime-Glo MT Cell Viability Assay in HEK293 cells - 8 hour (AID 1224887). An outline of the steps: as §3
Test [18] in a line: A CellTox Green Cytotoxicity Assay to monitor cytotoxicity in HEK293 cells - 16 hour (AID 1224888). Further: nearly all actives have a fitted effect of over 35% in size. Further: potency means the concentration at half of the fitted maximal effect. The procedure, abridged: as §1
The nature of test [19]: qHTS RealTime-Glo MT Cell Viability Assay in HepG2 cells - 0 hour (AID 1224889). Further: nearly all actives have a fitted effect of over 50% in size. Further: potency means the concentration at half of the fitted maximal effect. An outline of the steps: as §5
Test [20] is described as follows: A CellTox Green Cytotoxicity Assay to monitor cytotoxicity in HepG2 cells - 8 hour (AID 1224890). Further: nearly all actives have a fitted effect of over 45% in size. An outline of the steps: as §4

Unmarked numbers belong to inactive results. Inconclusive results are not listed. Activity calls are given as the source filed them. The call rests on the fitted dose curve; in most records, active means well fitted curve in the direction sought with a large enough effect in the repeat runs; inconclusive means weak or mixed curves; inactive means no such curve, though single readings can be large; an effect the other way counts as inactive or inconclusive.
On the % scale 0 is the no-effect control and ±100 the full control effect.

With `O=S(c1cc(Cl)cc(Cl)c1O)c1cc(Cl)cc(Cl)c1O`, the Potency result in test [1], in test [2], in [3], in test [5], in test [6] and in test [7] was “inactive” throughout. Also, the Potency result in test [8], in test [9], in test [10], in [11], in test [12] and in test [13] was “inactive” each time. The Potency result in [14], in test [15], in test [16], in [17], in [18] and in test [19] was “inactive” each time. Moreover, in [20], the Potency entry is “inactive”. The max response in test [4] is -7.88%.
Turning to `CCCCO`, the Potency result in [1], in [2], in test [3], in [5], in test [6] and in test [7] was “inactive” in each case. The Potency result in [8], in test [9], in test [10], in test [11], in test [12] and in test [13] was “inactive” each time. For the same compound, the Potency result in [14], in test [15], in test [16], in test [17], in [18] and in test [19] was “inactive” throughout. In addition, the Potency entry in [20] was “inactive”. Besides, the max response in test [4] is 1.62%.
On to `C=C(C)C(=O)OCCOCC`, for which the Potency result in test [1], in test [2], in test [3], in [5], in test [6] and in test [7] was “inactive” throughout. Also, the Potency result in test [8], in [9], in [10], in test [11], in [12] and in test [13] was “inactive” in each case. In addition, the Potency entry in test [14], in test [15], in [16], in [18] and in test [19] was “inactive” in each case. In addition, the max response in test [4] was 17.3%.
For the compound `CCC(C)(C)CC`, the Potency entry in [1], in [2], in [3], in test [5], in [6] and in test [7] was “inactive” throughout. The Potency result in test [8], in test [9], in test [10], in [11], in [12] and in test [13] was “inactive” each time. The Potency result in test [14], in [15], in test [16], in test [17], in test [18] and in test [19] was “inactive” in each case. Further, in test [20], the Potency result is “inactive”. Moreover, the max response in test [4] is -9.85%.
For the compound `CCC(C)O` (stereo not drawn), the Potency result in [1], in test [2], in [3], in [5], in test [6] and in [7] was “inactive” each time. Besides, the Potency entry in [8], in [9], in test [10], in test [11], in [12] and in test [13] was “inactive” in each case. Also, the Potency result in test [14], in [15], in test [16], in [17], in test [18] and in test [19] was “inactive” each time. The Potency entry in [20] is “inactive”. For the same compound, the max response in test [4] was 7.73%.
As to `C=CC1CC2C=CC1C2` (stereo not drawn), the Potency result in test [1], in [2], in test [3], in test [5], in [6] and in [7] was “inactive” each time. In addition, the Potency entry in [8], in [9], in test [10], in test [11], in [12] and in test [13] was “inactive” in each case. Further, the Potency result in test [14], in test [15], in test [16], in test [17], in test [18] and in [19] was “inactive” each time. The max response in test [4] is 2.72%.
Regarding `c1ccc(-c2ccccn2)nc1`, the Potency result in test [1], in test [2], in [3], in [5], in test [6] and in [7] was “inactive” throughout. Moreover, the Potency entry in [8], in test [9], in test [10], in test [11], in [12] and in test [14] was “inactive” throughout. Moreover, the Potency result in test [15], in test [16], in test [17], in test [18], in test [19] and in test [20] was “inactive” throughout. The max response in test [4] is -0.479%.
For `CN1Cc2cc(C(=O)N3CCC(C4CCNCC4)CC3)ccc2NC(CC(=O)O)C1=O` (stereo not drawn), the Potency result in test [1], in test [2], in [3], in [5], in [6] and in test [7] was “inactive” throughout. For the same compound, the Potency entry in test [8], in test [9], in test [10], in test [11], in test [12] and in test [13] was “inactive” each time. Further, the Potency entry in test [14], in [15], in test [16], in test [18], in [19] and in [20] was “inactive” each time. Further, the max response in test [4] was 5.98%.
Take `CCOC(=O)C(F)(F)F`: the Potency result in test [1], in [2], in [3], in test [5], in [6] and in test [7] was “inactive” throughout. The Potency result in test [8], in test [9], in test [10], in [11], in test [12] and in test [13] was “inactive” each time. In addition, the Potency result in [14], in test [15], in test [16], in [17], in [18] and in test [19] was “inactive” in each case. The Potency result in [20] is “inactive”. Besides, in [4], the max response was 6.21%.
On to `COC(=O)C1=C(C)NC(COC(N)=O)=C(C(=O)OC(C)C)C1c1cccc(Cl)c1Cl` (stereo not drawn), for which the Potency result in [1], in test [5], in test [11], in test [14], in [18] and in test [20] was “inactive” each time. Further, the Potency in test [2] is 26.8 µM (active); in [3], 23.9 µM (active); in test [4], 26.8 µM (active); in test [7], 19 µM (active); in test [10] it was 2.68 µM (active); in test [15], 23.9 µM (active). In addition, the Potency is 26.8 µM (active) in [16] and 1.9 µM (active) in [19].
Consider `NCC(=O)O`, for which the cytotoxicity increase is 1.17% [at 15.8 µM] in test [1]; 8.58% [at 15.8 µM] in [6]; 1.98% [at 15.8 µM] in [9]; 1.64% [at 15.8 µM] in test [11]; 1.6% [at 15.8 µM] in [13]; 12.2% [at 15.8 µM] in [14]. Further, the activity change, negative = cytotoxicity was 4.48% [at 15.8 µM] in test [2]; -1.51% [at 15.8 µM] in test [10]; 3.07% [at 15.8 µM] in [16]; 10.2% [at 15.8 µM] in [17]; 5.3% [at 15.8 µM] in test [19]. Also, the viability change, negative = cytotoxic in [3] was 8.37% [at 15.8 µM]. Moreover, the activity change in test [5] was -2.36% [at 15.8 µM, stronger effect = higher value]; in test [18], -1.23% [at 15.8 µM, stronger effect = higher value]. Besides, the activity change, negative = cytotoxic in test [7] was 0.863% [at 15.8 µM]; in test [15] it was 8.2% [at 15.8 µM]. Further, the cytotoxicity was 7.92% [at 15.8 µM] in [8] and 6.15% [at 15.8 µM] in test [12].
With `Nc1cccc([N+](=O)[O-])c1`, the Potency result in test [1], in [2], in test [3], in [5], in test [6] and in test [7] was “inactive” in each case. Also, the Potency result in [8], in test [9], in [10], in [11], in test [13] and in test [14] was “inactive” each time. Moreover, the Potency result in test [15], in test [16], in test [17], in test [18], in test [19] and in [20] was “inactive” in each case. In test [4], the max response was 1.66%.
For `CN1CCC(N(Cc2cccs2)c2ccccc2)CC1`, the Potency is 19 µM (active) in test [1]; 19 µM (active) in [5]; 10.7 µM (active) in [8]; 21.3 µM (active) in test [9]; 21.3 µM (active) in [11]; 21.3 µM (active) in test [13]. Besides, the Potency in test [14] and in [18] was 19 µM (active) throughout. The Potency result in test [2], in test [3], in test [7], in test [10], in test [15] and in test [16] was “inactive” in each case. In addition, the Potency result in test [17] and in test [19] was “inactive” in each case. In test [4], the max response is -14.7%.
